The source made the active and inactive calls.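 Rule for the calls: active = inhibition at or above 50% relative to wild type and mutant plate controls; inactive = inhibition below 50%.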

This test is described as follows: inhibitors of Chlamydomonas gravitaxis, primary screen, whole organism, Chlamydomonas reinhardtii, WT vs cilia-less mutant, absorbance, 96-well (AID 463189).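 Note: 0% = wild type cc124 cells in DMSO and 100% = ciliumless bld1 mutant cells.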 The conditions noted are these: OD600 absorbance, 2 days, at 10 µM, stronger effect = higher value.
In general, inhibition refers to the change of the read-out against control, counted positive when it falls. With `C=CC1(C)CC(=O)C2(O)C(C)(O1)C(OC(C)=O)C(O)C1C(C)(C)CCC(O)C12C` (centres undefined), the inhibition was -1.2% (inactive).

As for `O=NN(CCCl)C(=O)NCCCl`, the inhibition was 6.33% (inactive).

Take `COc1cc(NS(C)(=O)=O)ccc1Nc1c2ccccc2nc2ccccc12`: the inhibition is -1.97% (inactive).

Take `NCCCS(=O)(=O)O`: the inhibition was -4.87% (inactive).

On to `Nc1c2c(nc3ccccc13)CCCC2`, for which the inhibition was -5.5% (inactive).

As to `CCCCC#Cc1nc(N)c2ncn([C@@H]3O[C@H](C(=O)NCC)[C@@H](O)[C@H]3O)c2n1`, the inhibition was -3.94% (inactive).

Turning to `Cc1cccc(C(=O)NCN2CCN(c3ccccc3C#N)CC2)c1`, the inhibition was 0.075% (inactive).

As for `COc1cccc(-c2cc(=O)c3ccccc3o2)c1N`, the inhibition was 0.351% (inactive).

In the case of `CN1CCc2cc(O)c(O)cc2C(c2ccccc2)C1` (centres undefined), the inhibition was 2.5% (inactive).
